# Screens: PubChem, National Center for Advancing Translational Sciences (NCATS)
# An excerpt weighted towards active compounds, which were near 6.5% of everything screened.
# Vaccinia mCherry: vaccinia inhibition (mCherry reporter). Vaccinia virus mCherry reporter infection, fluorescence. AID 720579. actives 0.63% (n = 310,000). Potency, µM (highest dose often 36.5 µM), for inactives: at the top dose activity change, negative = inhibition, usual class: inhibitors; calls by dose curve; tested in A549 cells; note: potency is the fitted concentration of half-maximal effect; nearly all actives have a fitted effect of over 35% in size
# Vaccinia Venus: inhibitors of vaccinia virus (Venus reporter) | Vaccinia virus Venus reporter expression, fluorescence | Potency, µM (series often up to 36.5 µM), for inactives: at the top dose activity change, negative = inhibition, hits mostly inhibitors | actives 0.46% (n = 330,000) | AID 720580; calls by dose curve; tested in A549 cells; note: potency is the fitted concentration of half-maximal effect; nearly all actives have a fitted effect of over 30% in size
# HCMV inh: human cytomegalovirus inhibition. activity change, negative = inhibition, % at 57.5 µM. AID 1259415. actives 4.5% (n = 410,000). HFF cells, HCMV-luciferase reporter, 72 h; active compounds read low; in the data active = activity change below about -60%; inconclusive = no clear call, values can overlap the other calls; inactive = above about -39%
#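 Cell-based, HFFs, 1000 cells/well, 16 h 37C; cpds in DMSO + HCMV-luc, MOI 1 PFU/cell; 72 h 37C; OneGlo luminescence after 5 min RT; norm. to buffer vs Salinomycin 10uM.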
# LASV entry inh: inhibitors of Lassa virus binding or cell entry. Potency, µM (top dose mostly 37.9 µM), for the others: top-dose activity change, negative = inhibition, actives largely listed as inhibitors. Lassa virus pseudotype entry inhibition, cell reporter. actives 1.2% (n = 300,000); calls by dose curve; tested in HEK293 cells; note: potency is the fitted concentration of half-maximal effect; nearly all actives have a fitted effect of over 50% in size
# Marburg entry inh: Marburg virus entry inhibition; Marburg virus pseudotyped entry inhibition, cell reporter; Potency, µM (doses to about 37.8 µM), for the others: top-dose activity change, negative = inhibition, usual class: inhibitors; actives 1.8% (n = 300,000); AID 540276; calls by dose curve; tested in HEK293 cells; note: potency is the fitted concentration of half-maximal effect
# FMDV antiviral: blocks foot and mouth disease virus; FMDV antiviral cell-based qHTS; Potency, µM (doses to about 57.9 µM), for inactives: top-dose activity change, negative = inhibition, usual class: inhibitors; actives 1.2% (n = 410,000); calls by dose curve; tested in HEK293T cells; note: read-out not given here; potency is the fitted concentration of half-maximal effect; nearly all actives have a fitted effect of over 45% in size
# Active calls of the source: *; i = inactive; ? = inconclusive; . = no result given; ! = not confirmed by another sample; [ ] = another dose, or the depositor's remark. % is set by controls: 0 for no effect and ±100 for the full control effect.
SMILES,Vaccinia mCherry,Vaccinia Venus,HCMV inh,LASV entry inh,Marburg entry inh,FMDV antiviral
COCC(C)n1c(SCc2cc(=O)n3cc(C)ccc3n2)nc2ccccc2c1=O (configuration not stated),-10%,4%,-61*,6.3µM*,5µM*,-29%
O=C(Nc1ccc(Cl)c(Cl)c1)c1cccc(S(=O)(=O)NCc2cccnc2)c1,28µM*,?,-95*,13µM*,?,?
Cn1c2c(c(=O)n(C)c1=O)[C@](NC(=O)c1cccs1)(C(F)(F)F)C(=O)N2,.,.,.,.,14%,.
CC(=O)Nc1ccc(S(=O)(=O)N(C)CC(=O)OCC(=O)NNC(=O)c2ccccc2F)cc1,-15%,-5%,11,-3%,-4%,4.5µM*
CCOC(=O)c1cnc(-n2nc(C)cc2C)nc1NCCc1ccccc1,?,?,-92*,-26%,?,?
O=C(CN1CCN(C(=O)CNC(=O)c2ccc(-c3ccccc3)cc2)CC1)Nc1ccccc1Cl,?,?,?,.,.,28µM*
O=C(Nc1ccc(F)cc1)c1ccc(-n2cnnc2)cc1,-9%,-9%,-38,11%[46.1 µM],.,0%
CCCCN(CC)CCNC(=O)c1cc2c(=O)[nH]c3ccc(C)cc3c2s1,-21%,?,-65*,?,5µM*,-27%
O=C(NCc1ccco1)C1=CN2CCN(Cc3ccccc3)C(=O)N=C2O1,.,.,0,.,.,.
COc1ccc(-c2cc(NC=O)c3ncc(-c4ccc(OC)c(OC)c4)n3c2)c(OC)c1,-22%,?,-74*,.,.,-36%
c1cc2c3c(cccc3c1)NC1(CCCCCC1)N2,-12%,-7%,47,10%,?,-16%
O=C(NCCc1cccs1)c1ccc(Cl)cc1,-7%,-27%,-1,5.6µM*,?,-10%
COC1(OC)C(/C=C/c2ccc(C)cc2)C(C#N)(C#N)C1(OC)OC (configuration not stated),14µM*,28µM*,2,?,?,22µM*
CCCCCNC(=O)C(=O)C(=O)c1cc(OC)c(OC)c(OC)c1,.,.,18,.,.,.
Cc1c2cnn(CC(=O)NCCCN3CC(C)CC(C)C3)c(=O)c2c(C)n1Cc1ccccc1Cl (configuration not stated),-22%,?,-69*,?,?,-13%
CCn1c(CN2CCC(C)CC2)nc2cc(NC(=O)COc3ccc([N+](=O)[O-])cc3)ccc21,i,?,-11,-17%[46.1 µM],-27%[46.1 µM],0%
CC1=NN(c2cccc(C(=O)O)c2)C(=O)/C1=C\C=C/c1ccccc1,-2%,-2%,68,?,?,10µM*
O=[N+]([O-])c1ccc(-c2nc(Nc3cccc(O)c3)c3ccccc3n2)cc1,.,.,-10,.,.,?
COc1cc2c(C(=O)N3CCN(c4ccccc4)CC3)c(C)oc2cc1Br,?,?,-5,?,?,20µM*
Cc1ccc(NC(=O)c2ccc(F)cc2)cc1S(=O)(=O)N1CCCCCC1,i,-24%,-78*,?,7.9µM*,?
COc1cccc(N2CC(NC(=O)COc3ccc4ccccc4c3)CC2=O)c1 (configuration not stated),-3%[7.34 µM],-4%[7.34 µM],-1,-10%[46.1 µM],.,-19%
COc1cc2c(NC3CCN(C)CC3)nc(N3CCCN(C)CC3)nc2cc1OCCCC(C)C,?,13µM*,.,.,.,.
C/C=C/c1ccc([C@H]2[C@@H](CO)N3CCCCN(C(=O)Cc4ccncc4)C[C@@H]23)cc1,.,.,1,.,.,.
C/C(CC(C)C)=N/Nc1ccc([N+](=O)[O-])cc1[N+](=O)[O-],.,.,-17,.,.,-9%
COc1cc(C2C(C#N)=C(N)Oc3c2ccc2ccccc32)ccc1OCC(=O)Nc1ccc(C)cc1 (configuration not stated),?,-23%,26,?,?,?
SMILES,Vaccinia mCherry,Vaccinia Venus,HCMV inh,LASV entry inh,Marburg entry inh,FMDV antiviral
COc1ccc(OC)c2c(/C=C/c3c(C)[nH]c4ccccc34)ccnc12,13µM*,-22%,.,.,.,.
CCCN1CCN(CCCNC(=O)c2ccc3c(c2)sc2nc(-c4ccc(OC)cc4)cn23)CC1,4.5µM*,?,.,26%[46.1 µM],.,13%
O=C(N/N=C/c1sc(=O)n(Cc2ccc(Br)cc2)c1Cl)c1ccco1,-18%,-21%,-92*,?,?,-21%
CCCCCCC[C@@H](C/C=C/CCC(=O)N(C)C/C(=C/Cl)C/C(=C\C(=O)N1C[C@H](O)CC1=O)OC)OC,-15%,?,-15,.,.,32µM*
C[C@]12C[C@H](O)C3[C@@H](CCC4=CC(=O)CC[C@@]43C)[C@@H]1CC[C@@H]2C(=O)CO (some centres not stated),.,.,.,?,45%,.
COc1ccc(CNC2C[C@H]3CCCC(=O)N4CC[C@@H](C2)[C@@H]34)cc1 (some centres not stated),i,-12%,6,.,.,-3%
O=C(CC1Sc2ccccc2NC1=O)Nc1cccc(C(F)(F)F)c1 (configuration not stated),-14%,-15%,-31,-8%[46.1 µM],.,14%
Cc1ccc(OCC(=O)Nc2ccc3c(c2)nc(CCN2CCC(C)CC2)n3C)cc1,-12%,-30%,-70*,?,?,-11%
CCN(CC)Cc1c(O)ccc2c([N+](=O)[O-])c(C)n(-c3ccc(OC)cc3)c12,.,-18%,-96*,-4%,?,-21%
COc1cc(C(=O)Nc2ccc3oc(-c4ccccc4)nc3c2)cc(OC)c1OC,-11%,-6%,-81*,?,.,?
Cc1ccc(S(=O)(=O)N(CC(=O)Nc2cccc(N(C)S(C)(=O)=O)c2)c2ccc(Cl)c(Cl)c2)cc1,-22%,-27%,-11,?,16µM*,.
N/C(Cc1ccc(Cl)cc1)=N\OC(=O)c1ccc2ccccc2c1,-12%,-5%,10,?,2.8µM*,-10%
CN(Cc1ccc(F)cc1)S(=O)(=O)c1nnc(NC(=O)c2ccc(F)cc2)s1,-26%,-24%,0,7%[46.1 µM],.,-1%
O=C(COC(=O)CC(c1ccccc1)c1ccccc1)NCc1ccccc1,.,.,40,12µM*,1%,?
COC(=O)C1=C(C(=O)OC)[C@@H]2Nc3ccccc3[C@@]23C[C@@H](C(=O)OC)N(C(=O)N2CCNC2=O)C3=N1,.,.,.,.,8%[14.2 µM],.
C/C(=N\NC(=O)c1cc2c(s1)CCC(C)C2)c1ccncc1 (configuration not stated),-18%,-11%,?,2%,?,0%
OC(c1cccc(Cl)c1)c1nnc(Nc2cccc(Oc3ccccc3)c2)s1 (configuration not stated),.,.,-19,.,.,.
COc1ccccc1NC(=O)c1cc2c([nH]c1=O)CC(C)(C)CC2=O,-5%,-12%,9,6%[46.1 µM],14%[46.1 µM],10%
Cc1ccc2c(=O)cc(C(=O)Nc3nc4ccc(Cl)cc4s3)oc2c1,0%,-3%,6,2%[46.1 µM],0%[46.1 µM],-15%
CSCCNCc1c(C(=O)N2CCOCC2)nc2c(C)cccn12,-13%,-6%,-4,11%,4%[46.1 µM],-15%
CCOC(=O)N(C)[C@H]1C[C@H]2c3cc(-c4ccccc4C)ccc3CCN2C[C@H]1[C@H](C)O,.,.,-89*,.,.,.
CC(C)Cc1nc2oc3c(Cl)ncnc3c2c2c1CCC2,-4%,-3%,-96*,?,?,1%
COc1cccc2cc(-c3nc(Nc4cccc(C)c4C)sc3C)c(=O)oc12,0%,-10%,-19,1%[46.1 µM],.,-18%
